# DT40 TDP1 CPT = growth inhibition of DT40 Tdp1-/-;hTDP1 cells with camptothecin (screen for TDP1 inhibitors) | chicken DT40 Tdp1-/-;hTDP1 cells + 20 nM CPT, ATP luminescence, 48 h | Potency, µM (titrated, usually from 46.2 µM), for the others: top-dose activity change, negative = growth inhibition, most hits filed as inhibitors | actives 12% (n = 420,000); also: potency is read from the fitted curve at half-maximal effect; % is scaled to controls: 0 for no effect and ±100 for the full control effect; nearly all actives have a fitted effect of over 55% in size
#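 Cell growth measured by CellTiter-Glo luminescence after a minimum 48 h, 37 C compound exposure with 20 nM CPT in Tdp1-knockout DT40 cells stably expressing hTDP1, seeded 400/well; qHTS titration format.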
# TDP1 cell noCPT = qHTS for Inhibitors of human tyrosyl-DNA phosphodiesterase 1 (TDP1): qHTS in cells in absence of CPT; Potency, µM (titrated, usually from 46.2 µM), without a hit: at the top dose activity change, negative = growth inhibition, usual class: inhibitors; actives 15% (n = 420,000); DT40 Tdp1-/- hTDP1 cells, no CPT, ATP luminescence, 48 h; also: potency is read from the fitted curve at half-maximal effect; % is scaled to controls: 0 for no effect and ±100 for the full control effect; nearly all actives have a fitted effect of over 55% in size
#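 Camptothecin absent (DMSO only). Human TDP1-complemented DT40 knockout cells, 400 cells/well, 37 °C for minimum 48 hr; ATP measured via CellTiter-Glo, 30 min dark incubation, luminescence.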
# BCR signal inh = chronic active BCR signaling inhibition. ABC-DLBCL IkBa-CBG/CBR reporter, luminescence ratio, 4 h. Potency, µM (top dose mostly 46.1 µM), for the others: at the top dose activity change, negative = inhibition, usual class: inhibitors. actives 0.05% (n = 340,000); active = well fitted inhibition curve with a large enough effect in the signal ratio, with a control signal flat, not every such curve was filed as active; inconclusive = small, poorly fitted or top-dose-only effect, or effect the other way, or a change in a side signal; the % refers to the signal ratio;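 also: potency is read from the fitted curve at half-maximal effect; plate controls were basal doxycycline-induced cells for no effect and cells given 10 µM MG132 for full effect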
#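 Concentration-response series (up to 46 uM) were applied to TMD8 dual-reporter cells for 4 h at 37C with doxycycline. Green/red ratio, after filter-overlap correction, defined %Activity; red signal alone was normalised to basal cells and zero luminescence.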
# MCF10A rereplic = DNA re-replication induction in MCF 10a cells | actives 2.9% (n = 350,000) | AID 624296 | MCF 10A DNA re-replication, Hoechst nuclear intensity, 48 h | Potency, µM (series often up to 46.1 µM), inactives show top-dose activity, positive = re-replication, usual class: activators; also: potency is read from the fitted curve at half-maximal effect; % of control where 0% means no effect; nearly all actives have a fitted effect of over 50% in size
# SW480 rerep = induces DNA re-replication in SW480 colon adenocarcinoma cells. SW480 DNA re-replication, Hoechst DNA content imaging, 48 h. Potency, µM (doses to about 46.1 µM), inactives show top-dose re-replication activation, usual class: activators. actives 1.8% (n = 340,000); also: potency is read from the fitted curve at half-maximal effect; % of control where 0% means no effect; nearly all actives have a fitted effect of over 55% in size
#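 Cells (250 per well) received 23 nL compound or DMSO by pin tool and were kept 48 hr at 37 C, 5% CO2. Nuclei were then stained with Hoechst for 40 min and scanned for DNA content.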
# IL-1B inflam inh = blocks inflammasome-driven IL-1 beta release. THP-1 LPS/ATP IL-1B secretion, AlphaLISA, 16 h; hits give low values. activity change, % at 57.5 µM. actives 4.7% (n = 360,000). AID 743279; in the data active = activity change below about -50%; inconclusive = mostly about -30% to -49%; also: % is scaled to controls: 0 for no effect and ±100 for the full control effect
#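 Secreted IL-1B measured by AlphaLISA bead assay after 16 h compound exposure of THP-1 cells; compounds (final up to 57.5 uM) added 1 h before LPS (250 ng/mL) and ATP (1.25 mM) stimulation; lower signal means less secretion.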
# Starred values were filed as active, the others as inactive; ? = inconclusive; . = no result shown; [ ] = remark or other dose. This is a sample that favours compounds with a hit; in the whole collection about 19% have one here. Unless noted, calls follow the shape of the dose curve; as a rule, active = well fitted curve in the direction sought with a large enough effect; inconclusive = small, poorly fitted or top-dose-only effect, or another doubt; inactive = no such curve, though single readings can be large; an effect the other way counts as inactive or inconclusive.
SMILES,DT40 TDP1 CPT,TDP1 cell noCPT,BCR signal inh,MCF10A rereplic,SW480 rerep,IL-1B inflam inh
CC(CC(=O)Nc1cccc(S(=O)(=O)N2CCCCC2)c1)c1ccccc1 (configuration not stated),?,?,0%,-3%,-4%,-3
COc1ccccc1OCCCN1CCC(C(O)(c2ccccc2)c2ccccc2)CC1,?,21µM*,.,.,.,-54*
Cc1ccc(-n2ncc3c(NC4CCCCCC4)ncnc32)cc1,13µM*,18µM*,4%,.,.,.
Cc1cc[n+]2n1CC(O)C2 (configuration not stated),27%,-5%,-9%,-1%,?,.
CCOC(=O)[C@@H]1[C@H]2COc3ccc(Br)cc3[C@@H]2N2C(=O)N(c3ccc(C(F)(F)F)cc3)C(=O)[C@]12C,?,16µM*,?,-1%,2%,-9
Cc1cc2c(cc1S(=O)(=O)N(C)CC(=O)Nc1cccc(C#N)c1)OCC(=O)N2,4%,-18%,1%,.,.,.
CC(C)c1nn2c(=O)cc(COC(=O)c3cccc(NC(=O)CCc4ccccc4)c3)nc2s1,11%,-11%,.,.,.,.
O=C(O)C(CO)(c1ccccc1)c1ccccc1,-6%,3%,-2%,12%,6%,5
COc1ccc(OC)c(NC(=O)CCN2CCCC(C)C2)c1 (configuration not stated),0%,-23%,1%,-15%,-6%,19
C/C(=N\Nc1nc(-c2ccccn2)nc2ccccc12)c1ccc(F)cc1,2.6µM*,5.8µM*,?,7%,?,148
O=C(CSc1nnc(SCc2cccc3ccccc23)s1)Nc1ccc(C(=O)O)cc1,18µM*,21µM*,?,-2%,-3%,13
O=c1c2ccccc2ncn1Cc1ccc(Cl)c(Cl)c1,4%,0%,-10%,1.2µM*,23%,0
CC(C)CN(C(=O)C1CCCO1)c1c(N)n(CC(C)C)c(=O)[nH]c1=O (configuration not stated),-15%,0%,0%,-3%,-6%,9
Cc1[nH]c2ccccc2c1SCC(=O)N1CCCCCC1,-17%,-1%,-1%,?,-24%,?
Cc1cc(/C=C(\C#N)C(=O)Nc2ccc(Cl)cc2)c(C)n1-c1ccc(N2CCOCC2)c([N+](=O)[O-])c1,7.3µM*,7.3µM*,0%,14%,-9%,?
CCOc1ccccc1C(=O)N/N=C/c1coc2ccc(Cl)cc2c1=O,?,?,-7%,15µM*,15µM*,69
Cc1ccc(C(=O)NC(=S)NCc2cccnc2)cc1C,-4%,-9%,-3%,13%,2%,-3
Cc1cncn1CCc1nc2c3ccccc3nc(SCC(=O)Nc3cccc(Cl)c3)n2n1,18µM*,7.3µM*,?,?,?,-97*
COc1ccc(Br)cc1C(=O)Nc1ccc(NC(=O)c2ccco2)cc1,-14%,-11%,?,?,-4%,-1
Cn1c(C(=O)Nc2cccc(Cl)c2)cc2c(=O)n(C)c3ccccc3c21,-22%,15µM*,.,.,.,.
COc1ccc(CCNC(=O)c2c(O)c3ccccc3[nH]c2=O)cc1OC,0%,?,?,-3%,-9%,25
COc1cccc(-c2nc(S(=O)(=O)c3ccc(C)cc3)c(N3CCCCCC3)o2)c1,23µM*,4.6µM*,.,.,.,.
